# Measured values reported in ChEMBL document CHEMBL1961873, “Compounds: GSK PKIS; Assays: Nanosyn kinase panel” (2012).
# Molecular target: Tyrosine-protein kinase SYK (Homo sapiens) (UniProt P43405)
# Details: at 1 µM
row,Compound,inhibition [%]
1,CC(C)=Cc1cccc2c1/C(=N/Nc1ccc(S(N)(=O)=O)cc1)C(=O)N2,-2.03
2,COC(=O)Nc1nc2cc(Oc3cccc(NC(=O)Nc4cc(C(F)(F)F)ccc4F)c3)ccc2[nH]1,-0.22
3,Nc1ncnc2occ(-c3ccc(NC(=O)Nc4cc(C(F)(F)F)cc(C(F)(F)F)c4)cc3)c12,-6.95
4,CCn1c(-c2nonc2N)nc2cncc(C(=O)N3CCNCC3)c21,3.25
5,NC(=O)c1ccc(-c2nc(-c3ccccn3)c(-c3ccc4c(c3)OCO4)[nH]2)cc1,0.21
6,CCn1c(-c2nonc2N)nc2c(C#CC(C)(C)O)nc(CN3CCCC3)cc21,-0.03
7,NCc1ccc(-c2nc(-c3ccc(Cl)c(O)c3)c(-c3ccncc3)[nH]2)cc1,1.13
8,N#Cc1c(NC(=O)c2cccc3ccccc23)sc2c1CCCC2,2.16
9,Cc1cc(O)cc(C)c1/C=C/c1cncc(-c2nn[nH]n2)c1,-1.42
10,Cc1cccc(-c2n[nH]cc2-c2ccc3ncccc3n2)n1,-0.38
11,O=C1NC(=O)C(N2CCc3ccccc32)=C1c1ccc(Cl)cc1,-1.26
12,CCn1c(-c2nonc2N)nc2ccncc21,1.46
13,Cc1nnc(-c2ccc(C)c(-c3ccc(C(=O)Nc4cccc(C#N)c4)cc3)c2)o1,-0.57
14,COc1ccc(-c2nn3ncccc3c2-c2ccnc(Nc3ccc(Cl)c(C(F)(F)F)c3)n2)cc1,-1.11
15,CS(=O)(=O)CCNCc1ccc(-c2ccc3ncnc(Nc4ccc(OCc5ccccc5)c(Cl)c4)c3c2)o1,1.51
16,O=C1NC(=O)C(c2ccc(Cl)cc2)=C1Nc1ccc(Cl)c(C(=O)O)c1,-0.32
17,CCc1cccc(NC(=O)Nc2ccc(Oc3ccc4nc(NC(=O)OC)[nH]c4c3)cc2)c1,-0.99

row,Compound,inhibition [%]
1,CCn1c(-c2nonc2N)nc2c(C#CC(C)(C)O)nc(OC[C@@H](N)c3ccccc3)cc21,1.52
2,Cc1ccc(NC(=O)c2ccnc(N3CCCC3)c2)cc1-c1ccc(C(=O)NCC2CC2)cc1,-1.46
3,CCn1c(-c2nonc2N)nc2cncc(C(=O)N3CC[C@H](N)C3)c21,1.83
4,Cn1cc(C=C2C(=O)Nc3cccnc32)c2ccccc21,-2.64
5,CN(C)c1cc2c(Nc3ccc4nc(Cc5ccccc5)[nH]c4c3)ncnc2cn1,1.5
6,O=C1NC(=O)C(c2ccccc2Cl)=C1Nc1cccc(O)c1,-0.68
7,CC(=O)Nc1cccc(C#Cc2cncnc2Nc2ccc(OCc3cccc(F)c3)c(Cl)c2)n1,-0.2
8,COc1ccccc1Nc1ncc(-c2ccccc2)o1,-4.41
9,CCn1c(-c2nonc2N)nc2c(N3CCCC3)nccc21,2.9
10,COc1ccc(-c2coc3ncnc(N)c23)cc1,-0.96
11,O=C1NC(=O)C(c2cccc(Cl)c2)=C1Nc1ccc(O)c(Cl)c1,0.79
12,CS(=O)(=O)CCNCc1nc(-c2ccc3ncnc(Nc4ccc(F)c(Cl)c4)c3c2)cs1,-0.34
13,COc1cc2c(cc1Nc1nc(N3CCc4ccccc43)c3cc[nH]c3n1)N(C(=O)CN(C)C)CC2,-0.01
14,O=C1Nc2ccc(C(=O)c3ccco3)cc2C1=Cc1cc(Cl)c(O)c(Cl)c1,-0.93
15,CCCN1CCC=C(c2ccc(Nc3nc(Nc4ccccc4C(N)=O)c4cc[nH]c4n3)c(C)c2)C1,1.61
16,COc1cccc(-n2ncc3c(N/N=C/c4cccc(F)c4)ncnc32)c1,-0.87
